Results published in PubChem BioAssay (NCATS).
Values without a mark were called inactive. Unless noted, calls come from the whole dose curve. Records with an inconclusive call do not appear. Residues, ends and D or L forms follow the SMILES beside them. *: point of attachment. Cbz = O=C(OCc1ccccc1)*

target: Tumor susceptibility gene 101 protein (Homo sapiens) (UniProt Q99816); experiment: qHTS Validation Assay for Iinhibitors of HIV-1 Budding by Blocking the Interaction of PTAP/TSG101 (AID 485342); conditions: TSG101-PTAP binding, fluorescence polarization, 4-point titration; series mostly up to 115 µM; fluorescence change: at the top concentration; note: 0% is about no effect
In short: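 Tsg101 binding domain (10 uM final) in pH 7.5 HEPES/NaCl/Tween 20/EDTA/TCEP buffer was mixed with pin-transferred compounds, then FITC-labeled PTAP peptide (50 nM final) was added; after 20 min at r.t., fluorescence polarization was read.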

Tumor susceptibility gene 101 protein (Homo sapiens), sequence (Q99816 whole entry, looked up, the tested form may be a part): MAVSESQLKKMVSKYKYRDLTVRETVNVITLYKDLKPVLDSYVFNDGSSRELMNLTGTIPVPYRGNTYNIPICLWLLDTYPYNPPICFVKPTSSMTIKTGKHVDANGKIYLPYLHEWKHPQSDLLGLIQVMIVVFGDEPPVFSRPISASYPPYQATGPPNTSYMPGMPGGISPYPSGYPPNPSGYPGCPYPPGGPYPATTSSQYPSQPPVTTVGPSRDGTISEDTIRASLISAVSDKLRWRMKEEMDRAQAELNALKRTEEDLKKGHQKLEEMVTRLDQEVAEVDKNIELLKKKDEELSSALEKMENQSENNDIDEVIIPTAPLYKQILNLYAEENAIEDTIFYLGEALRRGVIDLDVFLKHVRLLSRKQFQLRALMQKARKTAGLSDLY

| Structure (SMILES) | fluorescence change |
| --- | --- |
| COc1cc(C(O)CO)ccc1O (stereo not drawn) | 3.78% |
| CC(C)[C@H](NC(=O)OCc1ccccc1)C(=O)N[C@H](C=O)Cc1ccccc1 (Cbz-Val-Phe-aldehyde) | 1.38% |
| CCCCOC(=O)NS(=O)(=O)c1sc(CC(C)C)cc1-c1ccc(Cn2c(CC)nc3c(C)cc(C)nc32)cc1 | -20.5% |
| CN1CCN(c2nc3cc(C(F)(F)F)ccc3n3cccc23)CC1 | -0.0827% |
| O=C(O)[C@H]1NCCC[C@H]1C(=O)O | -4.6% |
| C=CCN1CCc2c(cc(O)c(O)c2Br)[C@@H](c2ccccc2)C1 | -9.04% |
| C[C@](Cc1ccc(O)c(O)c1)(NN)C(=O)O | 2.08% |
| [Li+] | -2.07% |
| C#CC(N)CCC(=O)O (stereo not drawn) | 3.76% |
| CCCCCC[C@@H]([C@@H](C)O)n1cnc2c(N)ncnc21 | 0.55% |
| N=C(N)SCCN | 0.113% |
| CC(=O)[C@H]1CCC2C3CC=C4C[C@@H](OS(=O)(=O)O)CC[C@]4(C)C3CC[C@@]21C (stereo partly drawn) | -0.877% |
| CC1CNCCN1S(=O)(=O)c1cccc2cnccc12 (stereo not drawn) | -2.17% |
| COC(=O)C1=C(C)NC(C)=C([N+](=O)[O-])C1c1ccccc1C(F)(F)F (stereo not drawn) | -1.17% |
| OC1(c2ccc(Cl)cc2)CCN(Cc2c[nH]c3ccccc23)CC1 | 3.21% |
| O[Si](CCCN1CCCCC1)(c1ccc(F)cc1)C1CCCCC1 (stereo not drawn) | 4.41% |
| N#CC(=C(\N)Sc1ccccc1N)/C(C#N)=C(/N)Sc1ccccc1N | -6.26% |

| Structure (SMILES) | fluorescence change |
| --- | --- |
| CCCCCCCCCCCCCCC[C@H](O)[C@H](N)CO | 11% |
| C=CCN1CCc2c(cc(O)c(O)c2Cl)C(c2ccccc2)C1 (stereo not drawn) | -0.537% |
| C[C@]12C=CC(=O)C=C1CC[C@@H]1C2=CC[C@]2(C)[C@@H](C(=O)CN3CCN(c4cc(N5CCCC5)nc(N5CCCC5)n4)CC3)CC[C@@H]12 | 11.7% |
| O=C(c1ccc2c(c1)OCCO2)N1CCCCC1 | 3.62% |
| O=c1[nH]ccc2c(O)cccc12 | -2.99% |
| O=C(O)C1=CC(=C(c2ccc(O)c(C(=O)O)c2)c2ccc(O)c(C(=O)O)c2)C=CC1=O | -12.3% |
| O=C1Nc2ccc(I)cc2/C1=C/c1cc(Br)c(O)c(Br)c1 | 1.61% |
| COc1cc(N)c(Cl)cc1C(=O)OCCN1CCCCC1 | -1.71% |
| N#C/C(=C\c1ccc(O)c(O)c1)C(=O)NCCc1ccccc1 | -1.7% |
| CCCCCCCCCC(=O)NC(CN1CCOCC1)[C@H](O)c1ccccc1 (stereo partly drawn) | -4.36% |
| CC(N)=O | 2.32% |
| NC1(C(=O)O)CC1 | 3.37% |
| COc1ccccc1N1CCN(CCCCNC(=O)c2ccc3ccccc3c2)CC1 | -0.232% |
| CSC(N)=NCCC[C@H](N)C(=O)O | 2.98% |
| Cn1cc(C(F)(F)F)nc1-c1ccc(OCC(O)CNCCOc2ccc(O)c(C(N)=O)c2)cc1 (stereo not drawn) | 3.44% |
| Cn1c(=O)c2[nH]c(C3CCCC3)nc2n(C)c1=O | 3.02% |

test system: not listed separately; experiment: qHTS Validation Assay to Find Inhibitors of Chronic Active B-Cell Receptor Signaling (AID 485345; active = well fitted curve in the direction sought with a large enough effect in the main read-out, with a control signal flat, not every such curve was filed as active;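 note: 0% = untreated basal cells and 100% = 10 µM MG-132 proteasome inhibitor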); conditions: ABC-DLBCL cells, chronic BCR signaling reporter, CBG luciferase; series mostly up to 46.1 µM; activity change: at the top concentration
In short: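 TMD8 ABC-DLBCL cells with dox-inducible green luciferase–IκBα fusion and red native luciferase; compounds 46 uM–3 nM, 4 h at 37C with doxycycline in 0.5% FBS IMDM. Green/red ratio normalized to basal and 10 uM MG-132.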

| Structure (SMILES) | activity change |
| --- | --- |
| COc1cc(C(O)CO)ccc1O (stereo not drawn) | -0.635% |
| CC(C)[C@H](NC(=O)OCc1ccccc1)C(=O)N[C@H](C=O)Cc1ccccc1 (Cbz-Val-Phe-aldehyde) | -7.5% |
| NC(N)=NC(N)=Nc1cccc(Cl)c1 | -0.496% |
| O=C(O)[C@H]1NCCC[C@H]1C(=O)O | 0.265% |
| C=CCN1CCc2c(cc(O)c(O)c2Br)[C@@H](c2ccccc2)C1 | -12.8% |
| C[C@](Cc1ccc(O)c(O)c1)(NN)C(=O)O | -4.72% |
| [Li+] | -1.01% |
| C#CC(N)CCC(=O)O (stereo not drawn) | -4.19% |
| CCCCCC[C@@H]([C@@H](C)O)n1cnc2c(N)ncnc21 | -9.64% |
| NC(C(=O)N[C@@H]1C(=O)N2C(C(=O)O)=C(Cl)CS[C@H]12)c1ccccc1 (stereo partly drawn) | -6.88% |
| CC(=O)[C@H]1CCC2C3CC=C4C[C@@H](OS(=O)(=O)O)CC[C@]4(C)C3CC[C@@]21C (stereo partly drawn) | 1.63% |
| COC(=O)C1=C(C)NC(C)=C([N+](=O)[O-])C1c1ccccc1C(F)(F)F (stereo not drawn) | 11.6% |
| O[Si](CCCN1CCCCC1)(c1ccc(F)cc1)C1CCCCC1 (stereo not drawn) | -5.76% |
| CC1CCN(CC[C@H]2CCCN2S(=O)(=O)c2cccc(O)c2)CC1 | -2.32% |
| CCCCCCCCCCCCCCC[C@H](O)[C@H](N)CO | -6.73% |
| C=CCN1CCc2c(cc(O)c(O)c2Cl)C(c2ccccc2)C1 (stereo not drawn) | 0.0191% |
| O=C(c1ccc2c(c1)OCCO2)N1CCCCC1 | 2.49% |
| O=c1[nH]ccc2c(O)cccc12 | -10.1% |
| COc1cc(N)c(Cl)cc1C(=O)OCCN1CCCCC1 | -11.7% |
| CCCCCCCCCC(=O)NC(CN1CCOCC1)[C@H](O)c1ccccc1 (stereo partly drawn) | -0.305% |
| CC(N)=O | 9.32% |
| NC1(C(=O)O)CC1 | 0.279% |
| COc1ccccc1N1CCN(CCCCNC(=O)c2ccc3ccccc3c2)CC1 | -21.7% |
| CSC(N)=NCCC[C@H](N)C(=O)O | 1.22% |
| Cn1cc(C(F)(F)F)nc1-c1ccc(OCC(O)CNCCOc2ccc(O)c(C(N)=O)c2)cc1 (stereo not drawn) | 0.635% |
